# Compound activity deposited in PubChem by National Center for Advancing Translational Sciences (NCATS).
# This is a sample that favours compounds with a hit; in the whole collection about 21% have one here.
# NS1 function inh: influenza NS1 inhibition. Potency, µM (doses to about 46.1 µM), inactives show at the top dose activity, positive = more growth. AID 2326. actives 0.4% (n = 270,000); calls by dose curve; note: potency is the fitted concentration of half-maximal effect; actives are rising curves; nearly all actives have a fitted effect of over 50% in size
#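 OD600 was taken as the measure of yeast growth restored by compound in an NS1-expressing S. cerevisiae strain. Cells had been washed out of glucose medium and diluted 1:100 into galactose -URA medium, pH 6.0.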
# FBPA Giardia inh: Giardia lamblia aldolase inhibition; A8B2U2; purified Giardia FBPA; Potency, µM (series often up to 59.6 µM), for the others: at the top dose activity, negative = inhibition, actives largely listed as inhibitors; actives 0.71% (n = 290,000); AID 2451; note: potency is the fitted concentration of half-maximal effect; % is set by controls: 0 for no effect and ±100 for the full control effect; nearly all actives have a fitted effect of over 55% in size
# Target sequence (A8B2U2 whole entry, looked up): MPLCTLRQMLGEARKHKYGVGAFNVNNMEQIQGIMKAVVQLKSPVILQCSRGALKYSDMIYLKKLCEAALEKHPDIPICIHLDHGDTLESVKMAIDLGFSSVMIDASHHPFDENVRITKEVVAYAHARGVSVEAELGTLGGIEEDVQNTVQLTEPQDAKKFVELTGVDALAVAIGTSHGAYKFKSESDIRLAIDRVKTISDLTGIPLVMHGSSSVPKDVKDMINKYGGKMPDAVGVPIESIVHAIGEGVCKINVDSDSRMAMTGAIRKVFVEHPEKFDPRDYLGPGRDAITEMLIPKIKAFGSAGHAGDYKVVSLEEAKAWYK
#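 40 nM FBPA preincubated 10 min at RT with compound (up to 57.5 uM final), then substrate plus GAPDH/TPI/NAD/arsenate coupling and diaphorase/resazurin added. Fluorescence read after 20 min at RT, 525/598 nm.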
# Cycloheximide cs: counter-screen for Shiga toxin inhibitors: cycloheximide protein synthesis inhibition; cell reporter, cycloheximide protein synthesis inhibition counterscreen; AID 2314; actives 12% (n = 300,000); max response, %; in the data active = max response mostly above about 13%, no sharp cut-off; inactive = mostly below about 14%; note: read at 38.3 µM for the half of the compounds with a filed dose; 0% is about no effect
# Pf growth 48h: inhibits P. falciparum growth in the first generation, 48 h; Potency, µM (highest dose often 28.7 µM), for the others: at the highest dose activity change, negative = inhibition, usual class: inhibitors; actives 5.9% (n = 310,000); P. falciparum luciferase growth in erythrocytes, 48 h; note: potency is the fitted concentration of half-maximal effect; % is set by controls: 0 for no effect and ±100 for the full control effect
#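 Firefly luciferase activity from engineered P. falciparum reports growth; inhibitors lower the luminescent signal. Cultures contained 2% hematocrit erythrocytes at 0.1% final parasitemia.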
# Shiga toxin inh: blocks Shiga toxin action in Vero cells; Vero cells, Shiga toxin protein synthesis inhibition reporter; inhibition, % at 38.7 µM; actives 9.2% (n = 290,000); AID 2315; in the data active = inhibition mostly above about 28%, no sharp cut-off; inactive = mostly below about 43%; note: 0% is about no effect
# Pf growth 96h: P. falciparum growth inhibition at 96 hour, primary screen for plastid delayed-death inhibitors; P. falciparum luciferase reporter growth, 96 h; Potency, µM (series often up to 28.7 µM), for inactives: at the top dose activity change, negative = inhibition, usual class: inhibitors; actives 6.9% (n = 320,000); note: potency is the fitted concentration of half-maximal effect; % is set by controls: 0 for no effect and ±100 for the full control effect
#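 Plates of compound plus infected erythrocytes (2% hematocrit, 0.05% parasitemia final) incubate 96 hours, 37 C, 5% CO2. Detection reagent added; reduced luminescence from the parasites' luciferase reporter flags inhibition.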
# * hit, by the source's call; u = inconclusive; x = no result given; [ ] = another dose, or the depositor's remark. Unless noted, calls come from the whole dose curve; as a rule, active = well fitted curve in the direction sought with a large enough effect; inconclusive = small, poorly fitted or top-dose-only effect, or another doubt; inactive = no such curve, though single readings can be large; an effect the other way counts as inactive or inconclusive.
SMILES,NS1 function inh,FBPA Giardia inh,Cycloheximide cs,Pf growth 48h,Shiga toxin inh,Pf growth 96h
CCOC1OC(=O)C(Cl)=C1Nc1ccc(C)cc1C (stereo unspecified),5.9%,4.9%,-3.4,u,-8.9,2.33µM*
Cc1cccc(N(CC(=O)Nc2ccccc2-c2ccccc2)S(=O)(=O)c2ccccc2)c1C,u,15.1%,7.1,8.28µM*,14.7,7.6%
O=C(O)C(Oc1ccc2ccc(=O)oc2c1)c1ccccc1 (stereo unspecified),x,1.4%,x,x,x,x
COC(=O)c1ccc(OCC(O)Cn2nnc3ccccc32)cc1 (stereo unspecified),-19.2%,-3.1%,18.7,59.3%,52.4,u
COc1cccc(Nc2ccc(C(=O)O)cc2[N+](=O)[O-])c1,-5.6%,16.2%,-1.9,13.5%,-8.5,133.5%
O=C(Nc1ccc(F)cc1)Nc1ccccc1F,-34.2%,-1.4%,65.2*,119.7%,108.6*,0.6%
COc1ccc2nc(-c3ccc(N)cc3)[nH]c2c1,-0.7%,-11.6%,12.8,-39.5%,9.9,u
NC(N)=NC(N)=Nc1cccc(Cl)c1,-1.4%,1.9%,-4.1,u,-5.9,10.4µM*
CCCCNC(=O)C1Cc2cc(S(=O)(=O)N3CCCCC3)ccc2N1C(C)=O (stereo unspecified),7.3%,x,-9.6,-0.5%,-9.1,u
COC(=O)C1C(=O)C2=C(CC1C)NC(=O)CC2c1ccc(F)cc1 (stereo unspecified),x,2.3%,-3.4,14.7µM*,-7.0,3.8%
Cc1ccc(-c2cc(C3C4C=CCCC4(C)C(=O)N3Cc3ccccc3)ccc2F)cc1 (stereo unspecified),x,0.9%,9.6,x,-1.8,x
CCc1ccc(C2NC(=O)c3ccccc3O2)cc1 (stereo unspecified),-8.8%,-1.6%,11.2,-15.7%,34.3,13.5%
COc1ccccc1N(CC(=O)NC1CCCC1)S(=O)(=O)c1ccc(C)cc1,-23.7%,5.2%,-6.3,u,-1.2,14.7%
CCN1C(=O)/C(=C2\C=Cc3ccccc3N2CC)SC1=S,7.1%,-10.6%,20.3,-4.1%,31.0,u
O=C(Nc1ccccn1)c1ccc([N+](=O)[O-])cc1Cl,6.6%,4.0%,16.1*,40.6%,34.8,71.2%
CCOc1cc(N(CC)CC)ccc1/C=C(/C#N)c1nc2ccccc2[nH]1,3.2%,-8.9%,27.3*,-18.9%,82.2*,8.28µM*
CC(=O)Nc1nc(SCc2ccc(Cl)cc2Cl)n[nH]1,-8.3%,2.9%,8.1,-3.4%,-15.0,u
Cn1c(SCC(=O)Nc2nc3ccccc3s2)nnc1-c1ccccc1,-1.7%,0.6%,-2.3,x,-4.6,13.0%
CCCCCC1=C2CNC(CCC)(C(=O)OC)C=C2C(C)C1=O (stereo unspecified),x,-28.6%,x,x,x,x
CCn1c(-c2ccc(F)cc2)cnc1SCC(=O)N1CCc2ccccc21,2.8%,-2.9%,34.1*,51.6%,96.7*,-10.3%
CCCCC(=O)Nc1ccc2c(c1)nc1n2CCOC1,0.9%,3.3%,19.8*,73.4%,89.4*,22.7%[5.75 µM]
COc1ccc(C2CC(c3ccc(Cl)cc3)=NN2C(=O)c2cccc([N+](=O)[O-])c2)cc1 (stereo unspecified),u,-0.5%,19.1*,u,13.8,u
Cc1ccccc1C(=O)NCC(=O)OC(C)C(=O)NC(C)CCc1ccccc1 (stereo unspecified),x,x,x,u,x,11.7µM*
Cc1ccc(OCCSc2ncnc3nc[nH]c23)cc1,-53.1%,-8.0%,60.8*,124.2%,75.9,x
CC(=O)N1CCN(C(=O)CSc2cc(C)c(Br)cc2C)CC1,-10.2%,x,34.1*,70.8%,48.2*,34.3%
COc1ccc2cc(C(N)=O)c(=Nc3ccccc3)oc2c1,x,8.0%,4.3,73.9%,23.6,u
COc1ccc(-c2cc(C(=O)Nc3ccc(OC)c(OC)c3)no2)cc1,1.2%,8.0%,-0.5,26.9%,-5.4,u
COCCN1Cc2cccc(C(=O)Nc3ccc(-c4nc5ccccc5[nH]4)cc3)c2C1=O,7.2%,4.1%,11.5*,u,11.7,u
